Data: PubChem BioAssay
A number with no mark means an inactive call. No rule for the calls is given here.

System: Aerobactin synthetase IucA (Klebsiella pneumoniae hvKP1)
Experiment: IucA enzyme inhibition, primary screen, biochemical, Spectrum library (AID 1346200);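 also: 100% = wells without compound and 0% = wells lacking enzyme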
Settings: malachite green pyrophosphate, A620, at 8 µM, stronger effect = lower value

CNCC[C@H](Oc1cccc2ccccc12)c1cccs1
activity remaining: 114%

CC1CCc2cc(F)cc3c(=O)c(C(=O)O)cn1c23 (stereo not given)
activity remaining: 119%

CC(=O)OCC(=O)[C@@]1(O)CCC2C3C[C@H](C)C4=CC(=O)C=CC4(C)C3[C@@H](O)CC21C (stereo not given in full)
activity remaining: 93.6%

COc1ccc(C(=O)O)c(O)c1OC
activity remaining: 93.8%

CN1C2CC(OC(=O)[C@H](CO)c3ccccc3)C[C@H]1[C@H]1OC21 (stereo not given in full)
activity remaining: 109%

CN(Cc1cnc2nc(N)nc(N)c2n1)c1ccc(C(=O)NC(CCC(=O)O)C(=O)O)cc1 (stereo not given)
activity remaining: 121%

COc1cc2c3cc1Oc1cc(ccc1O)C[C@@H]1c4c(cc(OC)c(O)c4Oc4ccc(cc4)C[C@@H]3N(C)CC2)CC[N+]1(C)C
activity remaining: 99.6%

Cc1ccsc1/C=C/C1=NCCCN1C
activity remaining: 123%

Nc1ccn(C2O[C@H](CO)[C@@H](O)[C@H]2O)c(=O)n1 (stereo not given in full)
activity remaining: 101%

CCCOc1ccc2nc(NC(=O)OC)[nH]c2c1
activity remaining: 98.2%

CC1=C(/C=C/C(C)=C/C=C/C(C)=C/CO)C(C)(C)CCC1
activity remaining: 105%

CC(C)=CCc1c(O)cc2occ(-c3ccc4c(c3)OCO4)c(=O)c2c1O
activity remaining: 114%

CC(NCCc1ccc(O)cc1)C(O)c1ccc(O)cc1 (stereo not given)
activity remaining: 115%

C#CCCCCCCCCCCCC(=O)CC(O)COC(C)=O (stereo not given)
activity remaining: 122%

Cc1cc(=O)n(-c2ccccc2)n1C
activity remaining: 110%

CC(=O)Oc1cc(OC(C)=O)c2c(c1)O[C@H](c1ccc(OC(C)=O)c(OC(C)=O)c1)[C@@H](OC(C)=O)C2
activity remaining: 98%

Cc1cc(=O)c2c(O)c(C)c(O)cc2o1
activity remaining: 108%

CCCCOc1cc(C(=O)NCCN(CC)CC)c2ccccc2n1
activity remaining: 103%

CCCc1c(OCCCCc2nn[nH]n2)ccc(C(C)=O)c1O
activity remaining: 112%

C=NC(C(=O)NC1C(=O)N2C1SC(C)(C)C2C(=O)O)c1ccccc1 (stereo not given)
activity remaining: 110%

CC(C)[N+]1(C)C2CC[C@@H]1CC(OC(=O)C(CO)c1ccccc1)C2 (stereo not given in full)
activity remaining: 109%

NC1=NCCN1CC(=O)O
activity remaining: 112%

C=C(C)[C@H]1CC=C(C(=O)O)CC1
activity remaining: 120%

C/C=C(\C)C(=O)O[C@@H]1c2c(ccc3ccc(=O)oc23)OC(C)(C)[C@@H]1OC(C)=O
activity remaining: 87%

CC(C)(C)CC(C)(C)c1ccc(O)c(Cc2ccc(Cl)cc2Cl)c1
activity remaining: 110%
